In PubChem BioAssay AID1347048 (National Center for Advancing Translational Sciences (NCATS), 2019) one finds Potency data, which are given here for 63 molecules.

About 1,200 (1.6%) of roughly 76,000 compounds were called active. A call without a number means that no potency is given here. About 4% were inconclusive and are not listed. Calls follow the shape of the full dose curve. The sample as a whole holds a higher share of actives than the screen did.
Potency is read from the fitted curve at half-maximal effect.

Chain of Atrial natriuretic peptide receptor 1 (Homo sapiens) (P16066 whole entry, looked up): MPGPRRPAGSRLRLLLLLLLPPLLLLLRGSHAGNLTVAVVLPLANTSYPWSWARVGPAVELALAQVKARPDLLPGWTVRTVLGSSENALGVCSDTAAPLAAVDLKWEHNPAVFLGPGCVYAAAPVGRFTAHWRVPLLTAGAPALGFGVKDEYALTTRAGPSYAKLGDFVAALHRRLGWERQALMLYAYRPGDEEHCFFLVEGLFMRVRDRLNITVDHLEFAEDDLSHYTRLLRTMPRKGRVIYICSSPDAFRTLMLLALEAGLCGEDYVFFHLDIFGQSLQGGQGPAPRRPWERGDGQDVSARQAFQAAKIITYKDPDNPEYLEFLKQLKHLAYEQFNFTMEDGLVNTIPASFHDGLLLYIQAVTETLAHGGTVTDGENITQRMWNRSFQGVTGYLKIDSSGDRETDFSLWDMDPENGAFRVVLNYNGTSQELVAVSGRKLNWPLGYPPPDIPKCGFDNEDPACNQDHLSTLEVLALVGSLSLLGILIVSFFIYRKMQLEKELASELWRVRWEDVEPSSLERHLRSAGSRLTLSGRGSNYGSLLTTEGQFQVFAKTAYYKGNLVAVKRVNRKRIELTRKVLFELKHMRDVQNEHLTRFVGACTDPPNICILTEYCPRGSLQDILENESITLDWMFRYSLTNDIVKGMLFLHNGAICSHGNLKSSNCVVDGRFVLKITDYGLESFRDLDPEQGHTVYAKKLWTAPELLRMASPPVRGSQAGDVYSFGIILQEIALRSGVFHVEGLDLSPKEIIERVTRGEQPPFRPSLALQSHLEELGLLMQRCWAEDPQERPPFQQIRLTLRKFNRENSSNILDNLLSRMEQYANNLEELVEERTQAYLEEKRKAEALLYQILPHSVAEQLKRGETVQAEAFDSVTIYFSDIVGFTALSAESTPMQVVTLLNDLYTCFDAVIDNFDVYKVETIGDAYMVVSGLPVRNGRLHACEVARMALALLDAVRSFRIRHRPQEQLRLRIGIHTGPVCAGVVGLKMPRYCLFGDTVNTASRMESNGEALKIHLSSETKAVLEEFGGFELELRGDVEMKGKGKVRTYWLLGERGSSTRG

This test concerns the target Atrial natriuretic peptide receptor 1 (Homo sapiens) (UniProt P16066). Description: Natriuretic polypeptide receptor (hNpr1) antagonism - Primary qHTS. Also: nearly all actives have a fitted effect of over 60% in size. The settings on record: HEK293 hNpr1 GloSensor cGMP, ANP-stimulated luminescence; series mostly up to 46.3 µM. The essentials:
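HEK293 cells stably expressing human Npr1 and cGMP GloSensor pGS-40F, loaded 2 h with 2% GloSensor reagent, given compound 30 min at room temperature. Luminescence read before and 20 min after 0.1 nM hNppA.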
A general note: qHTS replaces the single test concentration by a dilution series.
For the molecule `CCOc1ccc(CC(=O)N2CCCC3(C2)Nc2cccnc2NC3=NC2CCCC2)cc1` (stereo not drawn), the Potency result was “inactive”. For the molecule `COCCOC1CCN(C(=O)c2[nH]nc3c2COc2ccccc2-3)CC1`, the Potency entry is “inactive”. On to `CC(C)c1noc(-c2cn(C3CCN(C(=O)c4cccc(C#N)c4)CC3)nn2)n1`, for which the Potency result was “inactive”. For `Cc1cc(-c2cn(C)c(=O)n3cc(COc4ccccc4)nc23)ccn1`, the Potency is 25.1 µM (active). Regarding `Cc1nn2c(c1-c1ccccc1-c1ccccc1)N(CC1CC1)CCC2`, the Potency was 2.82 µM (active).

As to `CCNc1cc(N2CCC(CCC(=O)Nc3ccc(C)cc3C)CC2)ncn1`, the Potency result is “inactive”. As to `Cc1cccc(-c2cc(C3CCN(S(=O)(=O)c4ccc(C#N)cc4)CC3)[nH]n2)c1`, the Potency result is “inactive”. The result for `CCN(Cc1ccncc1)C(=O)c1ccc2c(c1)C(O)CCCCCN2C` (stereo not drawn) reads “inactive”; that for `Cc1nc(CCNS(=O)(=O)c2ccc(Cl)cc2)no1`, “inactive”.

Turning to `COCC(=O)NC[C@H]1O[C@@H](CO)[C@@H](O)[C@H]1N1CCN(c2ccc(F)cc2)CC1`, the Potency result was “inactive”.

On to `COc1ccc(-c2cc(N3CCN(C(=O)c4ccncc4)CC3)n[nH]2)cc1`, for which the Potency entry was “inactive”. For the molecule `OC1(Cc2cc(-c3ccccc3)no2)CCN(c2ncncn2)CC1`, the Potency is 3.55 µM (active).

Regarding `O=C(Cc1ccc(F)cc1)NC1CCN(c2cc(-c3ccc(Cl)cc3)[nH]n2)CC1`, the Potency result was “inactive”. `COCC1CN(C2CCC2)CC12CCN(C(=O)CCc1ccccc1)CC2` (stereo not drawn): the Potency result was “inactive”. For the molecule `COc1ccc(-c2cc(N3CCCC(NC(=O)c4cc(F)ccc4Cl)C3)n[nH]2)cc1` (stereo not drawn), the Potency result is “inactive”.

On to `COCCNC(=O)Cc1c[nH]c2ncc(-c3cccnc3OC)cc12`, for which the Potency entry was “inactive”.

For the molecule `O=C(NCc1ccc(Cl)cc1)c1cccn2nccc12`, the Potency result is “inactive”.

Regarding `CC1(C(=O)NCc2ccc3c(c2)OCO3)CCc2cnc(NCc3ccccc3)nc21` (stereo not drawn), the Potency was 35.5 µM (active). With `CN(C)c1ccc(C(=O)N2CCN(C(=O)c3nnn4c3COC(c3ccc(Cl)cc3)C4)CC2)cc1` (stereo not drawn), the Potency entry is “inactive”. Regarding `O=C(c1cccnc1)N1CCC(Cc2nc(C3CCOCC3)no2)CC1`, the Potency result is “inactive”. With `COc1ccc(CC(=O)N2CCC(Cc3nc(-c4cnccn4)no3)CC2)cc1Cl`, the Potency entry is “inactive”. Turning to `COc1ncccc1Nc1cnc2ccc(N3CCOCC3)nn12`, the Potency entry was “inactive”. As to `Cc1ncsc1C(=O)N1CCc2c(n(Cc3ccccc3)n(-c3ccccc3)c2=O)C1`, the Potency entry was “inactive”. The result for `CCCNc1cc(N2CCC(CCC(=O)Nc3ccc(C)cc3)CC2)ncn1` reads “inactive”. On to `Cc1ccc(OCc2nc(C3CCN(C(=O)CCc4nc5ccc(Cl)cc5[nH]4)CC3)no2)cc1`, for which the Potency is 11.2 µM (active). As to `O=C(NCC1CC1)c1nc2c(o1)CCN(Cc1cccc(F)c1F)CC2`, the Potency is 22.4 µM (active).

Regarding `COc1ccc(-n2nc(C)c([C@@H]3C=C[C@@H](NC(=O)Nc4ccccc4)C3)c2C)cc1`, the Potency was 14.1 µM (active). Take `O=C(NC1CCCC1)N1CCC(Oc2ccc(-c3noc(C4CC4)n3)cc2)C1` (stereo not drawn): the Potency is 8.91 µM (active). As for `C=C(C)CN(CC)C(=O)c1c(C)oc2c1CN(Cc1cccc(F)c1)CC2`, the Potency entry is “inactive”. As to `Cc1c(C(=O)N2CCCn3nc(C(C)O)cc3C2)sc2nc[nH]c(=O)c12` (stereo not drawn), the Potency result is “inactive”. Regarding `COc1ccccc1-c1onc(C)c1C(=O)NCCC(c1ccccc1)c1ccccc1`, the Potency entry was “inactive”. Regarding `CCn1nccc1C(=O)N1CCCCCNC(=O)[C@H]2C[C@H](C(=O)N3CCc4ccccc4C3)C[C@H]21`, the Potency result was “inactive”. `Cc1ccc2nc3n(c2c1)[C@@H](CNC(=O)COc1ccccc1)COC3`: the Potency entry was “inactive”. As for `O=C(Nc1cccc(Cl)c1)c1cnc2c(c1)N(C(=O)CCc1ccccc1)CCC2`, the Potency result is “inactive”.

As to `CCc1nc2c(c(-c3ccc(Cl)cc3)n1)CN(CCC(C)C)CC2`, the Potency entry was “inactive”. The entry for `COc1cc(NC(=O)Cn2c(N3CCc4ccccc4C3)nc(C)cc2=O)cc(OC)c1` is “inactive”. `COc1cccc(CN2CCN(Cc3ncccc3C)CC2)c1O`: the Potency result is “inactive”.

Turning to `O=C(C1CCCC1)N1CCC2(CCCCO2)CC1`, the Potency entry was “inactive”. The result for `Cc1ccc(C2Cn3nnc(C(=O)N4CCN(C(=O)COc5cccc(C)c5)CC4)c3CO2)cc1` (stereo not drawn) reads “inactive”; that for `O=C1c2cnc(-c3ccc(O)c(F)c3)nc2OCCN1Cc1ccccc1`, “inactive”; that for `O=C(c1ccccn1)N1CC(Oc2ccc(-c3noc(C4CC4)n3)cc2)C1`, 14.1 µM (active). `CCc1noc(-c2cn(C3CCN(C(=O)c4cccc(OC)c4)C3)nn2)n1` (stereo not drawn): the Potency entry was “inactive”. For the molecule `O=C(NC1CCCCC1)N1CCCCCC1c1nc(-c2cccnc2)no1` (stereo not drawn), the Potency result is “inactive”.

As for `COc1ccccc1C(=O)N1CCC2(CC1)CC(=O)c1ccccc1O2`, the Potency result is “inactive”.

For the molecule `O=C(c1ccc(Br)cc1)N1CCN(c2cc(-c3ccccc3)[nH]n2)CC1`, the Potency result was “inactive”. For `O=C(C[C@@H]1CCNC[C@@H]1Cc1cc(CC2CCCCC2)on1)N1CCOCC1`, the Potency result was “inactive”.

As for `O=C(Nc1ccccc1)O[C@@H]1CO[C@H]2[C@@H]1OC[C@@H]2NS(=O)(=O)c1cccc2cccnc12`, the Potency entry was “inactive”. Regarding `CN(C)C(=O)c1cccnc1OC1CCN(S(=O)(=O)c2ccc3c(c2)CCCC3)C1` (stereo not drawn), the Potency result was “inactive”.

As for `O=C(Nc1ccc(Cl)cc1)c1nc2c(o1)CCN(Cc1ccsc1)CC2`, the Potency was 8.91 µM (active). The result for `O=C(c1ccoc1)N1CCN(c2cc(-c3ccc(Cl)cc3)[nH]n2)CC1` reads “inactive”; that for `COc1ccc(C(=O)N2CCCC(n3cc(-c4nc(C5CC5)no4)nn3)C2)cc1` (stereo not drawn), “inactive”. The entry for `COc1ccccc1-c1cc(-c2cn[nH]c2)c2cncn2c1` is “inactive”; for `N#Cc1ccc(CN2CCc3nc(C(=O)N4CCOCC4)oc3CC2)cc1` it is “inactive”; for `O=C(c1cccc(F)c1)N1CCOC[C@H](Oc2ccc(C(F)(F)F)cc2)C1` it is 28.2 µM (active). The entry for `O=C(Nc1ccc(Oc2ccccc2)cc1)O[C@@H]1CO[C@H]2[C@@H]1OC[C@@H]2NCC1CC1` is “inactive”; for `O=C(c1nc2c(o1)CCN(Cc1ccccc1F)CC2)N1CCOCC1` it is “inactive”; for `Cc1ccc2c(c1)nc1n2[C@@H](CNC(=O)c2ccccc2)COC1` it is “inactive”. Turning to `CN(C)C(=O)C1CN(C(=O)Nc2ccc(F)cc2F)CC12CCOCC2` (stereo not drawn), the Potency result was “inactive”.

With `COc1cc(OC)cc(C(=O)N2CCCC(n3cc(-c4nc(C(C)C)no4)nn3)C2)c1` (stereo not drawn), the Potency entry was “inactive”. As for `O=C(c1ccoc1)N1CC(Oc2ccc(-c3nc(-c4ccccc4)no3)cc2)C1`, the Potency result was “inactive”.

Regarding `COc1ccc(-c2noc(CC3CCN(C(=O)Cc4ccc(OC)c(OC)c4)CC3)n2)cc1`, the Potency was 2.82 µM (active). For the molecule `CN(C)c1cccc(-c2cn(C)c(=O)n3cc(COc4ccc(Cl)cc4)nc23)c1`, the Potency entry was “inactive”.

Turning to `Cc1cc(C(=O)N2CCC3(CC2)CC(C(=O)N2CCOCC2)N(C)C3)nn1C` (stereo not drawn), the Potency entry was “inactive”.
